Inconclusive results are not listed. A call without a number means that no potency is given here. The source made the active and inactive calls. Calls follow the shape of the dose curve; as a rule, active = well fitted inhibition curve with a large enough effect; inconclusive = small, poorly fitted or top-dose-only effect; inactive = no such curve, though single readings can be large or run the other way.
Potency is read from the fitted curve at half-maximal effect.

This test can be described thus: Acumen qHTS Assay for Inhibitors of the mTORC1 Signaling Pathway in WT MEF Cells: Hit Validation. Also: nearly all actives have a fitted effect of over 60% in size. Particulars: Acumen imaging; series mostly up to 37.3 µM. In outline:
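Read-out is immunofluorescent phospho-rpS6 (Ser235/236) normalised to PI-stained cell number, reported as % active cells using a 7.5 nM rapamycin threshold. Cells: WT or Tsc2-/-, p53-/- MEFs, compound-exposed 24 h at 37C; PI count also tracks viability.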
Turning to `CCS(=O)(=O)c1ncc(Cl)c(C(=O)N2CCN(c3ccc(OC)cc3)CC2)n1`, the Potency is 10.4 µM (active).

Regarding `CC(C)(C)OC(=O)N1CCC(c2c(C(=O)NCCN3CCC(Cc4ccccc4)CC3)cnn2-c2cccc(Cl)c2)CC1`, the Potency is 10.4 µM (active).

For `CCOc1cc(C(=O)Nc2ccc(-c3cn4cccnc4n3)cc2)cc(OCC)c1OCC`, the Potency entry was “inactive”.

On to `COc1ccc(C)cc1NC(=O)CSc1ccc(-c2ccccn2)nn1`, for which the Potency result was “inactive”.

`COC(=O)c1c(C)oc2ccc(N(C(=O)c3ccncc3)S(=O)(=O)c3ccc(OC)cc3)cc12`: the Potency is 4.14 µM (active).

`COc1ccc(Cn2c(C(=O)O)c(CNCc3ccccc3F)c3ccc(OC)cc32)cc1`: the Potency result is “inactive”.

In the case of `CCN1CCN(C(=O)Cn2ncc3c4ccccc4n(Cc4c(C)cc(C)cc4C)c3c2=O)CC1`, the Potency is 5.21 µM (active).

`CN1CCN(C2(CNC(=O)COc3ccc(C(C)(C)C)cc3)CCCCC2)CC1`: the Potency entry was “inactive”.

With `COc1ccc(NC(=O)c2c(NC(=O)COc3ccccc3)sc3c2CCC(C)C3)cc1` (stereo not given), the Potency result was “inactive”.

Regarding `CCOc1ccc(CC(=O)NC2CC(=O)N(c3ccc4c(c3)OCCO4)C2)cc1` (stereo not given), the Potency entry was “inactive”.

As to `CCCCOC(=O)c1ccc(NC(=O)c2ccc3c(c2)CCN3S(=O)(=O)c2ccccc2)cc1`, the Potency entry is “inactive”.

As to `COc1ccc(NC(=O)c2ccco2)cc1NC(=O)COc1ccccc1Cl`, the Potency entry is “inactive”.

As for `Cc1ccc(-c2nn(C)c(=O)c3ccccc23)cc1S(=O)(=O)NCCCN(C)C`, the Potency result is “inactive”.

`Cc1c(C(=O)OC2CCC(C)CC2)[nH]c2c1C(=O)CC(c1ccc(F)cc1)C2` (stereo not given): the Potency entry is “inactive”.

As for `CCOC(=O)c1c(NC(=O)c2ccc(S(=O)(=O)N(C)C)cc2)sc2c1CCN(C)C2`, the Potency entry is “inactive”.

`COc1ccc(CCN(C)CCCC(C#N)(c2ccc(OC)c(OC)c2)C(C)C)cc1OC` (stereo not given): the Potency entry was “inactive”.

Take `O=C(Cn1c(=O)c2cccn2c2ccccc21)NCc1ccccc1F`: the Potency result was “inactive”.

In the case of `COc1ccc(C2=NS(=O)(=O)N(C)C(C(=O)Nc3ccc(OC(F)(F)F)cc3)=C2)cc1`, the Potency entry is “inactive”.

Consider `O=C(Nc1ccc2oc(-c3ccc4ccccc4c3)nc2c1)c1cc(Br)ccc1Cl`, for which the Potency was 13.1 µM (active).

For `COc1ccc(CCNC(=O)CCCn2nc(C)c3sc4ccccc4c3c2=O)cc1OC`, the Potency result is “inactive”.

In the case of `CCOc1ccc(NC(=O)c2sc3nc4c(cc3c2N)CCCCCC4)cc1`, the Potency result is “inactive”.

As for `Cc1oc(-c2ccccc2F)nc1Cn1c(SCc2cccc(Cl)c2)nc2ccncc21`, the Potency result is “inactive”.

For `COc1ccc(C(=O)N2CCN(C(=O)COc3ccc(Br)cc3)CC2)cc1OC`, the Potency result is “inactive”.

`O=S(=O)(NCC(c1ccco1)N1CCN(c2ccc(F)cc2)CC1)c1ccccc1` (stereo not given): the Potency result is “inactive”.

Regarding `Cc1c(C(=O)OCc2ccccc2)[nH]c2c1C(=O)CC(c1ccc(Cl)cc1)C2` (stereo not given), the Potency is 13.1 µM (active).

Consider `Cc1ccc(CN2C(=O)C(=O)c3cc(Br)cc(C)c32)cc1`, for which the Potency entry is “inactive”.

For `CC1C(=O)Nc2ccc(S(=O)(=O)Nc3ccccc3Br)cc2NC1=O` (stereo not given), the Potency entry is “inactive”.

Regarding `CCOC(=O)C1CCN(C(=O)CSc2c3c(nc4ccc(Cl)cc24)CCCC3)CC1`, the Potency result was “inactive”.

With `Cc1ccccc1C(=O)N1CCN(CCc2ccccn2)CC1`, the Potency entry was “inactive”.

Consider `CC[C@H](CO)Nc1nc(NCc2ccccc2)c2ncn(C(C)C)c2n1`, for which the Potency entry is “inactive”.

For the compound `CCc1ccc(NC(=O)Cn2c(=O)n(-c3ccc(OC)cc3)c(=O)c3ccc(C(=O)NCc4ccc(C)cc4)cc32)cc1`, the Potency was 10.4 µM (active).

Consider `Cc1cccc(CSCCNC(=O)CN(c2ccccc2)S(=O)(=O)N(C)C)c1`, for which the Potency entry is “inactive”.

With `COc1ccc2cc(CNc3ccccc3)c(=O)n(CC(=O)Nc3ccc(C)cc3C)c2c1`, the Potency result is “inactive”.

Regarding `CC(C)Oc1ccc(CNC(=O)c2ccc3nc(SCc4ccc(F)cc4)n(C)c3c2)cc1`, the Potency entry was “inactive”.

Consider `CS(=O)(=O)N(CC(=O)NCCc1ccccc1)c1cc(C(F)(F)F)ccc1Cl`, for which the Potency result is “inactive”.

As to `CCCOc1cccc(C2c3c(-c4ccccc4O)n[nH]c3C(=O)N2Cc2ccco2)c1` (stereo not given), the Potency result was “inactive”.

As for `Cc1cccc(NC(=O)c2c(N)sc3c2CCC(C)C3)c1` (stereo not given), the Potency entry is “inactive”.

For `O=C(NCCc1ccc(Cl)cc1)C(=O)NCC(c1cccs1)S(=O)(=O)c1cccs1` (stereo not given), the Potency result is “inactive”.

Turning to `COc1ccc(OC)c(Nc2c3c(nc4ccccc24)CCC3)c1`, the Potency was 0.585 µM (active).

As for `CCS(=O)(=O)c1ncc(Cl)c(C(=O)Nc2ccc(S(=O)(=O)N(C)c3ccccc3)cc2)n1`, the Potency was 0.927 µM (active).
